The test system of the experiment is TIE1. The settings on record: concentration: 1 μM, replicates: in singlicate; n = 1.
For the compound `O=C(Nc1n[nH]c2nc(-c3nccs3)c(Br)cc12)C1CCCC1` [SB-742609], the “%Inh” value is reported as 14%.
As for `CC1=C(C(=O)Nc2cc3cn[nH]c3cc2F)C(c2ccc(C(F)(F)F)cc2)CC(=O)N1` (stereo not drawn) [GSK429286], the figure is 12%.
With `Cl.O=C(Nc1cccc(-c2nn3ncccc3c2-c2ccnc(Nc3cccnc3)n2)c1)c1c(F)cccc1F` [GSK312879] the figure was 34%.
On to `Cc1ccc(NC(=O)Nc2cccc(Cl)c2)cc1-c1ccc(C(=O)Nc2ccncc2)cc1` [GSK1398468], for which the “%Inh” value was found to be 0%.
Consider `CC(=O)Nc1nc2cnc(Nc3cc(NC(=O)c4cccc(CCC#N)c4)ccc3C)nc2s1`, for which the “%Inh” value is recorded as 0%.
`COc1cccc(NC(=O)NC2CCN(c3ccnc(Nc4ccc(F)cc4)n3)C2)c1` (stereo not drawn) [GSK1379721]: the “%Inh” value came to 0%.
As for `CS(=O)(=O)c1ccc(-c2nc3n(c2-c2ccncc2)CCC3)cc1` [SKF-105942], the figure is 8%; as for `CCCc1ccc(S(=O)(=O)NC2CCN(c3ccnc(Nc4ccc(F)cc4)n3)C2)cc1` (stereo not drawn) [GSK1379715], 0%.
`O=S(=O)(c1ccc(-c2ccnc3[nH]ccc23)cc1)N1CCCC1` [GSK846226]: the “%Inh” value is 0%.
As for `Cc1ccc(NC(=O)Nc2cc(C(C)(C)C)nn2-c2ccccc2)cc1` [GSK1014915], the figure is 9%; as for `CN(C)CCN(C)C(=O)c1cc(-c2ccncc2)c(-c2ccc(Cl)c(O)c2)o1.Cl.Cl` [SB-710397], 7%.
Take `O=C(O)COc1ncnc2cc(-c3ccc4[nH]ncc4c3)sc12`: the “%Inh” value turned out to be 24%.
For the compound `Cc1cccc(-c2nc(C)cc(Nc3ccncc3)n2)n1` [GSK257997], the “%Inh” value is on record as 0%.
As for `O=C(Nc1n[nH]c2nc(-c3nccs3)c(Br)cc12)C1CC1` [SB-742251], the figure is 0%; as for `Nc1nc(-c2nccs2)c(-c2ccnc3ccccc23)s1` [GW693542], 26%; as for `CC(C)(C)c1ccc(C(=O)Nc2cn3cc(-c4cccnc4)ccc3n2)cc1`, 4%.
With `Cn1ccc2ncnc(Oc3ccc(NC(=O)Nc4ccccc4)cc3)c21` the figure was 0%; with `Cl.c1ccc(-c2n[nH]cc2-c2ccnc(-c3ccc(CN4CCOCC4)cc3)c2)nc1` [GW776245], 0%.
With `COc1cc2ncn(-c3cc(OCC4CCCO4)c(C(N)=O)s3)c2cc1OC` (stereo not drawn) [GSK204607], the “%Inh” value is 0%.
As for `COc1ccc(C2=C(Nc3cccc(C(=O)O)c3)C(=O)NC2=O)cc1` [SB-390765], the figure is 7%; as for `Fc1cc(Cl)ccc1Nc1ccnc2cc(-c3ccc(CN4CCCCC4)o3)ccc12` [GW560116], 0%; as for `O=c1cc(N2CCOCC2)nc2n(Cc3cccc(Cl)c3Cl)ccn12` [GSK2286295], 0%.
With `O=C(Nc1ccccc1)Nc1cccc(Oc2ccc3nccn3n2)c1` the figure was 0%; with `Nc1ncnc2[nH]c(-c3ccccc3)nc12` [AH5015], 38%; with `Cc1cccc(-c2nc(-c3ccc(S(C)(=O)=O)cc3)sc2-c2ccnc(NCCc3ccccc3)c2)c1`, 14%.
As for `O=C(Nc1n[nH]c2cc(-c3cccc(F)c3F)ccc12)C1CC1` [SB-733894], the figure is 0%; as for `CN1C(=O)C(Nc2ccc(Cl)c(C(=O)O)c2)=C(c2ccc(Cl)cc2)C1=O` [SB-404290], 0%.
Consider `Cn1cncc1-c1ccc2ncnc(Nc3ccc(OCc4ccccc4)cc3)c2c1` [GW320571], for which the “%Inh” value amounted to 30%.
As for `Cn1ccc2ncnc(Oc3cccc(C(=O)Nc4ccccc4)c3)c21`, the figure is 0%; as for `Fc1cc(Cl)ccc1Nc1ccnc2cc(I)ccc12` [GW551191], 0%; as for `COc1cc2ncnc(Nc3ccc4nc(-c5ccccc5)[nH]c4c3)c2cc1OC.Cl` [GW282450], 1%.
With `COc1cccc(-c2cc(-c3c[nH]nc3-c3ccccn3)ccn2)c1` [GW680338], the “%Inh” value is recorded as 0%.
As for `COc1ccc(CNC(=O)NC2CCN(c3ccnc(Nc4cc(OC)c(OC)c(OC)c4)n3)C2)cc1` (stereo not drawn) [GSK1379748], the figure is 20%.

(Values after publication PMC5540273 (PLoS ONE, 2017).)
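Note: KINOMEscan kinase panel screen.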
